Screening data (PubChem)
Compounds with a hit are over-represented: about 28% of the library has one in this group of screens.
CYP2C9 act = activators of human CYP2C9 | recombinant CYP2C9, luciferin-H conversion, luminescence; hits give high values; factor 1 = untreated enzyme, 0 = blocked | activation factor at 5 µM | 1.4% of 96,000 active | AID 1024;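 active means activation factor of 2 or more for CYP2C9 at a 5 µM dose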;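 further: 0 = sulfaphenazole-blocked wells and 1 = vehicle-only wells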
CYP2C19 inhib = inhibitors of human CYP2C19; P33261; CYP2C19 Supersomes, luciferin-H EGE luminescence, 30 min; inhibition, % at 5 µM; 21% of 96,000 active;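 active means CYP2C19 inhibition above a set limit at 5 µM in the primary screen, cut at about 50% in these data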;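 further: plate controls were negative control wells for no effect and 2.5 mM tranylcypromine positive control for full effect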
Target sequence (P33261 whole entry, looked up): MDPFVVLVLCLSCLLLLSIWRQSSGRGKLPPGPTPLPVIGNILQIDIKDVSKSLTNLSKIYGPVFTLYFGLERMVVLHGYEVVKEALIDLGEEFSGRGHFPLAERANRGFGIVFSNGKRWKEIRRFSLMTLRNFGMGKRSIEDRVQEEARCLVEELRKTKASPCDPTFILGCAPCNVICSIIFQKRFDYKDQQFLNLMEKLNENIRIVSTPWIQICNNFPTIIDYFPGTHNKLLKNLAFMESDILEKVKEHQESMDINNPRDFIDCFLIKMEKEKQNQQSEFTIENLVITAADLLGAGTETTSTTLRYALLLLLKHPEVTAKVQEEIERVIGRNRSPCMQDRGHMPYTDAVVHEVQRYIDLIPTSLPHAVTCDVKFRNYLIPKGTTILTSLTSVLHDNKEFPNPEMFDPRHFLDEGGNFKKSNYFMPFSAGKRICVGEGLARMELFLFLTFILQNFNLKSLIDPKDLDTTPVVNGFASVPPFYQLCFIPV
CYP2C19 act = increases human CYP2C19 enzyme activity; 96,000 tested, under 10 active; recombinant CYP2C19, luciferin-H EGE luminescence; hits give high values; 0 = fully inhibited enzyme, 1 = untreated enzyme; P33261; activation factor at 5 µM;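 active means activation factor of at least 2 at 5 µM in the primary screen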;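 further: 0 = wells with 2.5 mM tranylcypromine and 1 = vehicle-only wells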
Pyk2 oligo antag = antagonists of human Pyk2 oligomerization; Q14289; Q293 cells, Pyk2 FERM NanoBiT luminescence; hits give low values; z-score (the deposit names both 25 µM and 10 µM); 0.83% of 99,000 active; AID 1347419;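 active means Z-score of -3 or lower, scaled per plate to the spread of control and sample wells; inactive means z-score above -3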;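 further: negative z-score means lost luminescence so less FERM oligomerization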
CYP2C9 inh = blocks human cytochrome P450 2C9. P11712. CYP2C9 Supersomes, luciferin-H conversion, luminescence. inhibition, % at 5 µM. 20% of 96,000 active;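 active means blocking of liver enzyme CYP2C9 beyond about 50% at 5 µM, limit read from the data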
Active calls of the source: *; . = not tested or not shown.

SMILES	CYP2C9 act	CYP2C19 inhib	CYP2C19 act	Pyk2 oligo antag	CYP2C9 inh
CCC(CC)C(=O)Nc1nnc(SCC(=O)N2CCN(c3ccccc3OC)CC2)s1	0.3	50*	0.5	-0.58	73*
COc1ccc(CNc2nn[nH]n2)cc1OC	1.2	-18	1.2	-0.85	-20
CCOC(=O)c1ccc(NC(=O)c2cccc(S(=O)(=O)N3CCOCC3)c2)cc1	0.9	18	0.8	-0.02	5
Cc1ccc(N2C(=O)CC(n3nc(C)cc3C)C2=O)cc1 (stereo unspecified)	1.2	4	1	0.46	-25
Cc1nnc(NC(=O)CSc2ncnc3scc(-c4ccccc4)c23)s1	0.8	-8	1.1	-1.7	19
CN(C(=O)COC(=O)c1ccc2c(c1)OCO2)C1CCS(=O)(=O)C1 (stereo unspecified)	1.2	-10	1.1	0.77	-21
COc1cc(S(=O)(=O)n2c(C)nc3ccccc32)ccc1F	0.6	94*	0.1	1	43
COc1ccc(CNCCSc2nnnn2C)cc1OC	1.3	12	0.9	0.82	-26
O=c1cc[nH]c2cccc(Cc3ccccc3)c12	1	26	0.7	-0.27	2
O=[N+]([O-])c1ccc(N2CCN(c3ccc(Cl)nn3)CC2)c(Cl)c1	0.6	-8	1.1	-0.23	36
Cc1oc2cc(O)cc(O)c2c(=O)c1-c1ccc2c(c1)OCCCO2	1.3	25	0.7	-3.4*	-34
NS(=O)(=O)c1ccc(NCc2ccccc2OCc2ccc(F)cc2)cc1	0.2	31	0.7	-0.65	78*
O=C(Nc1ccc(Br)cn1)C1CCCN1S(=O)(=O)c1ccccc1 (stereo unspecified)	0.2	52*	0.5	0.59	77*
CSc1nc2sc3c(c2c2nnnn12)CCCC3	0.8	10	0.9	-0.25	22
Cc1ccc2nsnc2c1S(=O)(=O)N1CCOCC1	1	15	0.8	0.22	0
O=C(c1cc2nc(-c3ccco3)cc(C(F)(F)F)n2n1)N1CCN(Cc2ccccc2)CC1	0.4	47	0.5	-0.63	64*
CC(C)CCNC(=O)CN(Cc1ccc2c(c1)OCO2)C(=O)CCC(=O)Nc1ccccn1	0.7	12	0.9	-0.39	34
Cc1c(C#N)c2ccccc2n1CC(=O)N1CCCC1	1.1	-6	1.1	0.06	-8
O=C(O)C1CCCN1C(=O)Nc1ccc(Cl)cc1 (stereo unspecified)	.	.	.	-1	.
COc1ccc(Br)cc1C1SCCN1S(C)(=O)=O (stereo unspecified)	1	50	0.5	0.24	3
CC1CCN(c2ccc(NC(=O)c3cccnc3)cc2)CC1	0.3	35	0.6	0.02	72*
CS(=O)(=O)N(CCc1ccccc1)CC(=O)NCc1ccccn1	0.8	36	0.6	-0.07	18
CCC1S/C(=N\S(=O)(=O)c2cccs2)N(C2CCCCC2)C1=O (stereo unspecified)	0.4	79*	0.2	-0.77	57*
Cc1ccc(S(=O)(=O)N=C2SCCCS2)cc1	2*	37	0.6	-0.01	-104
COC(=O)c1nn(-c2ccccc2)c(=O)cc1Oc1ccc(Cl)cc1	0.9	24	0.8	-1.7	8
SMILES	CYP2C9 act	CYP2C19 inhib	CYP2C19 act	Pyk2 oligo antag	CYP2C9 inh
Cc1ccc(-c2cc(C(F)(F)F)c(C#N)c(SCCC#N)n2)o1	1	-6	1.1	2.2	0
Cc1nc(C)n(C(C)CC(=O)O)n1 (stereo unspecified)	.	.	.	0.59	.
O=C(COC(=O)c1ccccc1NCc1ccco1)Nc1ccc2c(c1)OCO2	0.6	0	1	0.23	41
O=C(Cc1sc(-c2ccccc2)nc1-c1ccccc1)Nc1ccccc1	0.5	0	1	-1.2	52*
CCCCOC(=O)Cn1c(=O)n(CC(=O)OCCCC)c2ccccc21	0.5	44	0.6	-0.09	50*
Cc1cccc(-n2c(CNC(=O)c3ccc(S(=O)(=O)N4CCCC4)cc3)n[nH]c2=S)c1	0.9	53*	0.5	1.9	5
O=C(COc1ccc(Cl)cc1Cl)NC1CCSC1=O (stereo unspecified)	0.4	96*	0	0.15	60*
O=C(O)c1ccc(-c2ccccc2)[nH]1	1.6	72*	0.3	-0.02	-56
CCOC(=O)CSc1nnnn1-c1cc(OC)c(Cl)cc1OC	1	23	0.8	0.31	0
O=C(CSc1nnnn1C1CCCC1)Nc1ccc2c(c1)OCO2	0.5	39	0.6	0.02	55*
CCn1c(N)c(C(=O)NCCCOC)sc1=S	0.8	20	0.8	-0.86	16
COc1cc(OC)cc(-c2nnc(SCC(=O)NCc3cccs3)o2)c1	0.8	89*	0.1	0.52	20
CCOc1ccc(C(=O)Nc2ccc3c(c2)OCCO3)cc1OC	0.9	69*	0.3	-0.61	7
Cc1ccccc1NC(=O)CN(C)S(=O)(=O)c1cccc2cccnc12	0.1	72*	0.3	.	88*
CCOc1ncccc1C(=O)OCc1ccc(C(=O)OC)o1	0.9	24	0.8	1.2	12
CC(=O)NCCOc1ccc2oc3ccccc3c2c1	0.9	6	0.9	0.5	8
CCCOc1ccc(-c2cnc(N)s2)cc1	0.8	15	0.8	-0.38	22
COCC(=O)N(C)C1(c2nnnn2CCOC(=O)Nc2ccc(Cl)cc2)CCCC1	0.9	34	0.7	0.97	9
COc1ccc(CN2CCCCC2C(=O)Nc2ccc(OC)c(OCC(C)C)c2)cc1OC (stereo unspecified)	.	.	.	1.4	.
CC(C)CC(=O)c1c[nH]c(C(=O)NCCCn2ccnc2)c1	0.2	41	0.6	0.57	82*
Cc1ccc([N+](=O)[O-])cc1NC(=S)NC(=O)C(C)(C)C	0.2	59*	0.4	0.06	82*
COc1ccc(CCNC(=O)CSc2nc(-c3ccco3)cc(C(F)(F)F)n2)cc1	0.3	58*	0.4	-0.08	69*
N#CC1=C(Nc2ccccc2)SC=C(c2ccc(Cl)c(Cl)c2)N=C1N1CCOCC1	0.8	1	1	0.63	22
CCNC(=O)Cn1c(=O)c2c(ncn2Cc2ccccc2)n(Cc2ccccc2)c1=O	0.9	89*	0.1	-0.31	13
Cc1csc2nc(CNC(=O)c3cccc(C(F)(F)F)c3)cn12	2*	14	0.9	-1.2	-102
CCOC(=O)c1sc(=S)n(-c2cc(F)ccc2F)c1N	0.6	45	0.6	0.94	38
Cc1ccc(C(=O)NCCc2ccncc2)cc1	0.7	51*	0.5	0.26	29
CN(C)CCCNC(=O)Cc1ccc(Br)cc1	1.1	-11	1.1	0.34	-12
Cc1cccc(NC2=C(Cl)C(=O)OC2NC(=O)c2ccccc2)c1 (stereo unspecified)	0.5	40	0.6	0.51	54*
